uPA generation: qHTS for Inhibitors of Cell Surface uPA Generation. cell surface uPA generation assay, qHTS. Potency, µM (top dose mostly 38.3 µM), most hits filed as inhibitors. hit rate 0.31% among 330,000; active = well fitted inhibition curve with a large enough effect; inconclusive = small, poorly fitted or top-dose-only effect; inactive = no such curve, though single readings can be large or run the other way; tested in mouse RAW 264.7 cells; note: nearly all actives have a fitted effect of over 55% in size
VP16 counter: VP16 counterscreen qHTS for inhibitors of ROR gamma transcriptional activity; Drosophila S2 Gal4-VP16 UAS-luciferase, luminescence, 20 h; hit rate 3.5% among 310,000; Potency, µM (series often up to 53.6 µM), usual class: inhibitors;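 note: Gal4-VP16 expression switched on by copper sulfate through the metallothionein promoter; nearly all actives have a fitted effect of over 50% in size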
RORgamma inh: qHTS for inhibitors of ROR gamma transcriptional activity | Nuclear receptor ROR-gamma (Mus musculus), P51450 | Drosophila S2 Gal4-RORgamma UAS-luciferase reporter, 20 h | Potency, µM (top dose mostly 53.6 µM), most hits filed as inhibitors | hit rate 5.4% among 310,000; note: nearly all actives have a fitted effect of over 60% in size
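In this cell-based reporter format, copper sulfate (700 uM final) drives Gal4–ROR gamma fusion expression from a metallothionein promoter in Drosophila Schneider cells; compounds preincubated 1 hr, reporter read after 20 hr at ambient temperature.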
TRPV1 ag: HTS Assay for Compounds that Act as Agonists of the Vanilloid Receptor 1. hit rate 0.19% among 320,000. TRPV1-expressing cells, Fluo-8 calcium influx, agonist mode. activation, % at 8.33 µM. Transient receptor potential cation channel subfamily V member 1 (Homo sapiens), Q8NER1; in the data active = activation above about 80%; inconclusive = between about 30% and that limit
Target sequence (Q8NER1 whole entry, looked up): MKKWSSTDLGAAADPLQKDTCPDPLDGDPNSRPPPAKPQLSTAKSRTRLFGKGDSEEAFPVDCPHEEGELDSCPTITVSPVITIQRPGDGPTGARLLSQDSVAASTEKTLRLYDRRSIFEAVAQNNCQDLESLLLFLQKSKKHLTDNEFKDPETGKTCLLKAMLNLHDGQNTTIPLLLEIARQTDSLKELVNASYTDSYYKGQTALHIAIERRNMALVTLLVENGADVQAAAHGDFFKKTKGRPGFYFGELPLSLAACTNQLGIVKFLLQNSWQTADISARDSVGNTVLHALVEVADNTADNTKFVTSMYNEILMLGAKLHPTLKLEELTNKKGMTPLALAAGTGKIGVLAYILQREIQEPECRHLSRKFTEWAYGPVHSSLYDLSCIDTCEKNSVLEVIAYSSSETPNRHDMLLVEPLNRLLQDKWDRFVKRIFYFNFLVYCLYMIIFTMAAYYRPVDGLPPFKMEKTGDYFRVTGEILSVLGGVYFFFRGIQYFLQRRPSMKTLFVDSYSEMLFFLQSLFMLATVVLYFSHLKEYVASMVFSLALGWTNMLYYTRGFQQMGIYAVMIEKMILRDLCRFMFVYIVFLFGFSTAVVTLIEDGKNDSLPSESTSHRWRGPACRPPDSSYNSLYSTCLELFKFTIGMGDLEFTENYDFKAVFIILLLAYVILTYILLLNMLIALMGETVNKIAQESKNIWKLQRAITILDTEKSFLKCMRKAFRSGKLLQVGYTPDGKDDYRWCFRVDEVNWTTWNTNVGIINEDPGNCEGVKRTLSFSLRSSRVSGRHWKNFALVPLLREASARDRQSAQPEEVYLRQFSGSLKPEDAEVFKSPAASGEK
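TRPV1-expressing cells were cultured overnight at 35.5C and loaded with Fluo-8 calcium dye for 40 to 90 min at room temperature. After a 10 s baseline, compound was added and calcium influx was read kinetically for 3 min (ex 480/em 520 nm).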
TRPV1 PAM: HTS Assay for Compounds that Act as Potentiators of the Vanilloid Receptor 1; hit rate 0.02% among 320,000; AID 540277, 2011; TRPV1-expressing cells, Fluo-8 calcium influx, capsaicin EC20 potentiation; Transient receptor potential cation channel subfamily V member 1 (Homo sapiens), Q8NER1; potentiation, % at 8.33 µM; in the data active = potentiation above about 80%; inconclusive = between about 30% and that limit
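Fluo-8 calcium influx in TRPV1-expressing cells, kinetic read (ex 480/em 520 nm). Compound added and read 3 min for agonist activity, followed by capsaicin at EC20 final and 2 min further read for enhancement.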
Large screens that a line does not name were inactive. An excerpt weighted towards active compounds, which were near 5.8% of everything screened. Unless noted, calls come from the whole dose curve; as a rule, active = well fitted curve in the direction sought with a large enough effect; inconclusive = small, poorly fitted or top-dose-only effect, or another doubt; inactive = no such curve, though single readings can be large; an effect the other way counts as inactive or inconclusive.

CC(C)C[C@H](NC(=O)c1nc[nH]c1C(=O)NCC(=O)OCc1ccccc1)C(=O)OCc1ccccc1	uPA generation inconclusive, VP16 counter inconclusive, TRPV1 ag inconclusive
O=C1N/C(=N/N=C/c2ccc(O)cc2)SC1Cc1ccccc1 (configuration not stated)	none
Cc1ccc(S(=O)(=O)CCC(=O)Nc2nc(-c3ccncc3)cs2)cc1	none
Cc1cc(C)n(CCC(=O)N/N=C/c2ccc(O)cc2)n1	none
CCOc1ccc(/C=N/OC(C)C(=O)NCc2ccc3c(c2)OCO3)cc1 (configuration not stated)	none
COc1ccc(C(=O)NCC(=O)c2ccccc2)cc1	uPA generation inconclusive, RORgamma inh 10µM
O=[N+]([O-])c1ccccc1NC(=S)N/N=C/c1ccc(O)c(O)c1	VP16 counter inconclusive, RORgamma inh 10µM
Cc1ccc(C(O)(C(=O)NNc2ccccn2)c2ccc(C)cc2)cc1	VP16 counter inconclusive, RORgamma inh 10µM
CCCCNC(=S)Nc1ccc(F)cc1	VP16 counter inconclusive, RORgamma inh 13µM
CCc1ccc(OCC(=O)NC(NC(=S)Nc2ccccc2)C(Cl)(Cl)Cl)cc1 (configuration not stated)	VP16 counter 12.6µM, RORgamma inh inconclusive, TRPV1 ag inconclusive
COc1ccc(OC)c(/C=N\NC(=O)CC(=O)NCCc2ccccc2)c1	none (no result: uPA generation)
COC(=O)C1(C(=O)OC)Cc2conc2[C@H]1c1ccccc1	none (no result: uPA generation, TRPV1 ag, TRPV1 PAM)
CCOC(=O)[C@H]1[C@H]2COc3ccc(Br)cc3[C@@H]2N2C(=O)c3cc(Br)ccc3NC(=O)[C@@]12C	TRPV1 ag 82.7 (no result: VP16 counter, RORgamma inh)
CC(C)(C)c1ccc(-n2ncc3c2CCCC3NC(=O)C2(C(N)=O)CC2)cc1 (configuration not stated)	uPA generation inconclusive, VP16 counter 2.5µM, RORgamma inh inconclusive, TRPV1 ag inconclusive
NC(=S)N/N=C1\CCOc2ccc(F)cc21	VP16 counter 22µM, RORgamma inh 5µM
COc1ccc(CNC(NC(=O)c2ccccc2)(C(F)(F)F)C(F)(F)F)cc1	VP16 counter 10µM, RORgamma inh inconclusive
O=[N+]([O-])c1cc(Cl)cc2c1nc(NCCO)c1ccccc12	none
COc1ccc(CCNC(=O)c2ccc3c(c2)OCCO3)cc1	none
Cc1cc(C(=O)NC(=S)Nc2cccc(NC(=O)C(C)C)c2)ccc1[N+](=O)[O-]	VP16 counter inconclusive, RORgamma inh 10µM
CCC(C)NC(=O)c1nc2c(nnn2Cc2ccccc2Cl)c(=O)[nH]1 (configuration not stated)	none
O=C1CC(c2ccccc2)CC(O)=C1C=Nc1ccccc1O (configuration not stated)	uPA generation inconclusive, RORgamma inh 11µM
CC1=NN(C(=O)Cn2nc([N+](=O)[O-])cc2C)C(O)(C(F)(F)F)C1 (configuration not stated)	VP16 counter inconclusive, RORgamma inh 10µM
COC(=O)c1ccccc1NC(=S)NC(NC(=O)COc1ccccc1)C(Cl)(Cl)Cl (configuration not stated)	VP16 counter inconclusive, RORgamma inh 5.62µM
Cc1ccc([N+](=O)[O-])c(N)c1	none (no result: uPA generation, TRPV1 ag, TRPV1 PAM)
NS(=O)(=O)c1ccc(CCNC(=O)c2ccccc2-c2ccccc2)cc1	none
COc1ccc(NC(=S)NC(=O)c2cncc(Br)c2)c(OC)c1	VP16 counter inconclusive, RORgamma inh 2.5µM
COc1ccc(-c2cc(C(F)(F)F)nc(N3CCN(C)CC3)n2)cc1	none
CC(/C=N/NC(=S)Nc1cccc(S(=O)(=O)N(C)C)c1)c1ccccc1 (configuration not stated)	none
CC(CC=O)CCCC(C)(C)O (configuration not stated)	none (no result: uPA generation, TRPV1 ag, TRPV1 PAM)
CC(C)(C)C1CCc2c(sc(N)c2C(N)=O)C1 (configuration not stated)	VP16 counter 15.8µM
CCC(=O)NC(c1ccc([N+](=O)[O-])cc1)c1c(O)ccc2ccccc12 (configuration not stated)	VP16 counter 11µM, RORgamma inh inconclusive (no result: uPA generation)
CCc1ccc2oc(C(=O)Nc3cccnc3)c(C)c2c1	uPA generation inconclusive, TRPV1 ag 89 (no result: VP16 counter, RORgamma inh)
S=C(NCc1ccco1)N1CCN(c2nc(-c3ccccc3)cs2)CC1	TRPV1 ag inconclusive
COC(=O)[C@@]1(C)C=C[C@@H](Cc2ccccc2)N1C(=O)c1ccccc1	none (no result: uPA generation, TRPV1 ag, TRPV1 PAM)
COc1ccc(S(=O)(=O)N2CCC(C(=O)NCc3ccccc3)CC2)cc1OC	none
CCOC(=O)C1CCN(C(=O)CCc2c(C)nc3cc(-c4ccccc4)nn3c2C)CC1	none (no result: TRPV1 ag, TRPV1 PAM)
O=C(NC(=S)N1CCN(c2ccc([N+](=O)[O-])cc2)CC1)c1ccco1	VP16 counter 1.4µM, RORgamma inh 0.71µM
COCCNC(=S)N/N=C(\C)c1cc2ccccc2o1	VP16 counter 4.5µM, RORgamma inh 5µM
O=C(NC1=NCCS1)C12CC3CC(CC(C3)C1)C2	VP16 counter 22µM, RORgamma inh 7.1µM
CC1CCN(S(=O)(=O)c2ccc(C(=O)Nc3nnc(C4=COCCO4)o3)cc2)CC1	uPA generation inconclusive, VP16 counter 1µM, RORgamma inh 1.1µM
COc1ccc(CCNC(=O)c2ccc(Cl)c(S(=O)(=O)N(C)c3ccccc3)c2)cc1	RORgamma inh inconclusive, TRPV1 PAM inconclusive
CCc1ccc(OCC(=O)N/N=C(\C)c2ccc(O)cc2O)cc1	VP16 counter inconclusive, RORgamma inh 13µM
CCCc1ccc(O)c(N=Cc2cc(Br)cc(OCC)c2O)c1	VP16 counter 13µM, RORgamma inh 7.1µM
CC1(C)COCN1S(=O)(=O)c1ccc(C(=O)Nc2nnc(-c3ccc(Cl)s3)o2)cc1	VP16 counter 0.13µM, RORgamma inh 0.11µM
CCOC(=O)Nc1nc2ccccc2s1	none
CC1(C(=O)NC2CCCC2)CCC(=O)N1Cc1ccccc1Cl (configuration not stated)	none
CC1=NN(C(=O)c2ccccc2C)C(O)(c2ccc(Cl)cc2)C1 (configuration not stated)	VP16 counter 7.94µM, RORgamma inh 6.31µM
COCCSc1nnc(NC(=O)COC)s1	none
Cc1cccc(NC(=S)NN2CCOCC2)c1C	RORgamma inh 11µM
O=C(NC(=S)NC1CCCCC1)c1ccc(F)cc1	VP16 counter 4.5µM, RORgamma inh 3.2µM, TRPV1 ag inconclusive
O=C(Cc1cccs1)NCCCc1ccccc1	VP16 counter inconclusive, RORgamma inh inconclusive
COc1ccc(C(=O)CSc2nnc(-c3ccc(S(=O)(=O)N4CCOCC4)cc3)o2)cc1	none
C/C(=N\NC(=S)Nc1cc(S(=O)(=O)N2CCOCC2)ccc1Cl)c1ccccc1F	VP16 counter 6.3µM, RORgamma inh 1.1µM
O=C(N/N=C/c1ccc(Br)o1)c1cc([N+](=O)[O-])cc([N+](=O)[O-])c1	VP16 counter 4.5µM, RORgamma inh 1.6µM

Compound activity (PubChem)
